This passage reports activation results from PubChem BioAssay AID540275 (National Center for Advancing Translational Sciences (NCATS), 2011).

Out of some 320,000 compounds screened, about 620 (0.19%) were called active. Not shown: some 6% with an inconclusive outcome. Rule as the data show it: active = activation above about 80%; inconclusive = between about 30% and that limit; inactive = weaker than that. For the sample, actives were picked, then their nearest neighbours and some compounds at random.

Transient receptor potential cation channel subfamily V member 1 (Homo sapiens), sequence (Q8NER1 whole entry, looked up): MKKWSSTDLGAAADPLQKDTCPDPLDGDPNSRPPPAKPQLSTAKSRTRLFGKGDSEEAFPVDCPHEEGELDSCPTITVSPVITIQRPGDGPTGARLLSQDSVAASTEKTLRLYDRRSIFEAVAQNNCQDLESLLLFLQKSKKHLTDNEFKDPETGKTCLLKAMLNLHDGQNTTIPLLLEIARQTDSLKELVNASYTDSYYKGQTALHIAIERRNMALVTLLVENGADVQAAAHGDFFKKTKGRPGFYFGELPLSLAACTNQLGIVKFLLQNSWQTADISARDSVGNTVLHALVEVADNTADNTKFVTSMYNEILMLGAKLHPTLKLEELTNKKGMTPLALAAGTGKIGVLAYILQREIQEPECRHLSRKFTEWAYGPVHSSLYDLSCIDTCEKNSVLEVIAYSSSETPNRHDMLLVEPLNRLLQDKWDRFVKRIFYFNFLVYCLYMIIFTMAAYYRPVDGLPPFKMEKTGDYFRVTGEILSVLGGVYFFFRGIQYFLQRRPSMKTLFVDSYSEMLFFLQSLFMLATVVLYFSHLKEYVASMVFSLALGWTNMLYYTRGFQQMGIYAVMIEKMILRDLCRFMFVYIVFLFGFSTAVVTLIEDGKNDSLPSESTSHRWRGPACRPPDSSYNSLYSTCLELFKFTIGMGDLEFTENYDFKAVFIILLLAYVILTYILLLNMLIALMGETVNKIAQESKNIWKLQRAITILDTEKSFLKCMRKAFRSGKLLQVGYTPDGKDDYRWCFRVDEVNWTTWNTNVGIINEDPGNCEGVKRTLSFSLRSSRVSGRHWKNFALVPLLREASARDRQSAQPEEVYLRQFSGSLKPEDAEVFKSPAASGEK

For this test, the target named is Transient receptor potential cation channel subfamily V member 1 (Homo sapiens) (UniProt Q8NER1). Nature of the test: HTS Assay for Compounds that Act as Agonists of the Vanilloid Receptor 1. Also: 0% is about no effect. The following applies: TRPV1-expressing cells, Fluo-8 calcium influx, agonist mode; at 8.33 µM; stronger effect = higher value. An excerpt:
The transient receptor potential ion channel, family V, number 1, (TRPV1) is one of the most important molecular transducers of painful stimuli and a potential target for analgesic drug development. Although recent clinical trials with orthosteric antagonists have not produced a successful drug because of a hyperthermia side effect and their tendency to block thermal noxious pain, this ion channel is undeniably well placed in the pain pathway, and the idea of blocking pain signals before they enter the CNS is an excellent concept and of proven efficacy when TRPV1 agonists are used. We propose a new approach involving allosteric modulation to impose an activity-dependent constraint within the context of inflammation and tissue damage that would alter the responsiveness of the channel in a way that an orthosteric vanilloid antagonist cannot achieve. We believe that the allosteric modulator approach has not been explored for this target. The main goal of this proposal is to identify additional, new, potent allosteric modulators of TRPV1 that can be used to investigate TRPV1 function. Our recent report provides evidence of proof of concept, but the compounds are just at the edge of utility in terms of potency. […] The question of whether they can be used as analgesic agents is complex, but if suitable compounds are identified then testing for analgesic properties will be conducted. NIH Chemical Genomics Center [NCGC] NIH Molecular Libraries Probe Centers Network [MLPCN] MLPCN Grant: MH089480-1A1 Assay Submitter (PI): Michael Iadarola, National Institute of Dental and Cranofacial Research
Upon TRPV1 activation in TRPV1 cells, the channel opens and extracellular cations flow through the channel into the cytosol. A calcium binding dye (Fluo-8) becomes fluorescent when bound to calcium. This dye is pre-loaded into cells and is used as a marker for calcium influx. The amount of accumulated calcium is precisely quantified using the FDSS kinetic reader and the calcium dye. For the HTS assay, freshly prepared cells are plated at a density of 2000/well in 3 ul medium in 1536-well plates and cultured overnight at 35.5C. Cells will be loaded with 1 ul of the homogeneous calcium dye (ABD Bioquest) at room temperature for 40 to 90 minutes. Plates will be loaded into the FDSS kinetic reader and a 1 sec / cycle for 10 second baseline signal will be measured. Compound library will then be added with a pintool at 23 nl and measured kinetically for 3 minutes. This portion of the read is considered the agonist portion of the screen. Following the 3 minutes of incubation, an on board pipettor will deliver 1 ul of capsaicin for a final concentration equal to the EC20. Signal will be measured kinetically for an additional 2 minutes. This portion of the read is considered the allosteric enhancer portion of the screen. The FDSS reader has a standard filter set capable of measuring calcium bound Fluo-8 (ex=480 and em=520 nm).
With `COc1cccc(N2CCN(CC(=O)Nc3ccnn3C3CCCC3)CC2)c1`, the activation was 1.23% (inactive).
Consider `Cc1ccc(C(=O)NCC(c2cccs2)N(C)C)cc1S(=O)(=O)N1CCOCC1` (centres undefined), for which the activation was 10.3% (inactive).
Consider `O=C(NCC1CCCO1)c1cc2c(s1)CCCC2` (centres undefined), for which the activation is 17.2% (inactive).
With `O=C(c1cc(COc2cccc(C(F)(F)F)c2)on1)N1CCSCC1` the figure was 81.1% (active); with `N#Cc1cccc(NC(=O)C2CCCN(C(=O)c3ccc(Cl)cc3)C2)c1` (centres undefined), 11.9% (inactive); with `Cc1nc2c(c(=O)n1Cc1ccco1)c1nc3ccccc3nc1n2Cc1ccccc1`, 1.97% (inactive).
With `COc1ccc(C2=NN(C(=O)CSc3nnnn3C)C(c3ccco3)C2)cc1` (centres undefined), the activation is -0.899% (inactive).
Consider `COc1cc(C(=O)NNC(=O)CN2C(=O)NC3(CCCC3)C2=O)cc(OC)c1OC`, for which the activation is -0.801% (inactive).
With `COc1cccc(NC(=S)NCCCN2CCOCC2)c1`, the activation is -6.52% (inactive).
Take `COc1ccc(OC)c(/C=N/NC(=O)c2ccc[n+](CC(=O)c3ccccc3)c2)c1`: the activation was -2.79% (inactive).
On to `COc1ccc(OC)c(/C=C/C(=O)c2ccc3c(c2)OCO3)c1`, for which the activation was 25.2% (inactive).
Take `COc1ccc(-c2c(-c3cc(OC)cc(OC)c3)n(C)c3ccc(-c4ccn[nH]4)cc23)cc1`: the activation was -1.55% (inactive).
In the case of `C/C(=N\NC(=O)c1cccc(N2CCCC2=O)c1)c1ccc(N)cc1` it was -0.551% (inactive); in that of `Cc1nc(-c2ccc(F)cc2)c(CC(=O)N(C)CC(=O)Nc2c(C)cccc2C)s1`, -1.54% (inactive).
As for `Cc1csc(=O)n1CCC(=O)OCC(=O)NNC(=O)c1ccc(Br)cc1`, the activation is 2.91% (inactive).
In the case of `CC(C)(C)NC(=O)NCc1ccco1` it was 4.24% (inactive).
Regarding `CCC1CCC2(CC1)NC(=O)N(CC(=O)Nc1ccc(OC)cc1)C2=O` (centres undefined), the activation was 9.09% (inactive).
With `Cc1ccc(C(=O)OCC(=O)Nc2ccc(Cl)cn2)cc1S(=O)(=O)N1CCOCC1` the figure was 7.43% (inactive); with `S=C(NNC(=S)NC1CC2C=CC1C2)NC1CC2C=CC1C2` (centres undefined), 1.8% (inactive).
In the case of `CC(C)(C)c1ccc(NC(=O)NCc2ccco2)cc1` it was 89.3% (active); in that of `Cc1nonc1C1CCCN1C(=O)c1cc(COc2cccc(C(F)(F)F)c2)on1` (centres undefined), 2.83% (inactive).
Regarding `Nc1cc(N)nc(SCC(=O)Nc2cccc(S(=O)(=O)N3CCCCC3)c2)n1`, the activation was 1.32% (inactive).
With `O=C(CSc1nnc(CN2CCCC2)n1-c1ccc(F)cc1)c1ccc2c(c1)OCO2` the figure was 4.88% (inactive); with `CSc1ccc(Cl)c(C(=O)OCC(=O)N2CCNC2=O)c1`, 5.56% (inactive).
With `O=C(Nc1ccncc1)c1cc(-c2ccccn2)nc2ccc(Br)cc12` the figure was 0.349% (inactive).
In the case of `CCCCN(CC(=O)Nc1cccc(S(=O)(=O)N2CCCC2)c1)Cc1nc2ccccc2c(=O)[nH]1` it was 26.8% (inactive); in that of `CC(=O)c1ccc(OCCCC(=O)Nc2ccc(C)c(S(=O)(=O)N3CCOCC3)c2)cc1`, 5.88% (inactive); in that of `Cn1cccc1-c1nc2ccccc2n1C`, -1.64% (inactive).
As for `CN(C)c1ccc(/C=C2\NC(=S)N(Cc3ccccc3)C2=O)cc1`, the activation is 82.1% (active).
With `CN(C(=O)CSc1nnc(-c2ccc3c(c2)OCO3)o1)C1CCS(=O)(=O)C1` (centres undefined) the figure was 1.32% (inactive).
Regarding `NC(=O)NCCCC(=O)O`, the activation is 5.36% (inactive).
In the case of `CC(=O)c1c(C)[nH]c(C(=O)COc2ccc3c(C)cc(=O)oc3c2)c1C` it was -2.89% (inactive); in that of `COc1cc(C(=O)OCC(=O)NC23CC4CC(CC(C4)C2)C3)cc(OC)c1OC`, 21.9% (inactive); in that of `COc1ccc(CSc2nc(N3CCOCC3)c3c(c2C#N)CC(C)(C)OC3)cc1`, 80.5% (active).
For `Cc1ccc(C(=O)NCCNC(=O)c2ccccc2)cc1`, the activation was 12.5% (inactive).
With `O=C1C=C(c2cccc(Cl)c2O)C[C@@H](c2ccc(F)cc2)C1` the figure was 15.9% (inactive).
In the case of `O=C(O)/C=C/c1cn(Cc2ccccc2)nc1-c1cccs1`, the activation was 2.25% (inactive).
As to `Cc1ccc2c(CN3CCN(S(=O)(=O)c4ccccc4C(F)(F)F)CC3)cc(=O)oc2c1`, the activation was 4.46% (inactive).
`O=C(Nc1ccc(C(F)(F)F)cc1)c1cccc(-n2cnnn2)c1`: the activation was 11.1% (inactive).
With `CC(C)c1nc(N2CCOCC2)c(C#N)c2c1COC(C)(C)C2` the figure was 13.5% (inactive); with `Cc1cc(C)n2nc(C(=O)Nc3cccc(S(=O)(=O)N4CCOCC4)c3)nc2n1`, 0.0473% (inactive); with `O=C1/C(=C\c2ccsc2)NC(=S)N1c1ccccc1`, 2.57% (inactive).
`Cc1cccc(C)c1NC(=O)COC(=O)c1c(C)nn(-c2ccccc2)c1C`: the activation was 0.597% (inactive).
On to `O=C(NC1CC1)c1ccc(-c2ccccc2)cc1`, for which the activation is 83% (active).
As to `COc1cc(OC)c(N2CC(C(=O)Nc3cc(Cl)ccc3N3CCOCC3)CC2=O)cc1Cl` (centres undefined), the activation is 1.31% (inactive).
With `Cc1cccn2c(=O)c3cc(C(=O)NCCN4CCOCC4)c(=N)n(Cc4cccnc4)c3nc12` the figure was 22.9% (inactive); with `Cc1ccc(C(CC(=O)O)NC(=O)c2ccc(S(=O)(=O)N3CCCC3)cc2)cc1` (centres undefined), -0.421% (inactive); with `CCN(CC(=O)Nc1ccccc1OC)C(=O)CC1CC2CCC1C2` (centres undefined), 23.5% (inactive).
With `S=C(NNC(=S)NC1CC2CCC1C2)NC1CC2C=CC1C2` (centres undefined) the figure was 3.31% (inactive).
In the case of `CN(c1ccccc1)S(=O)(=O)c1cccc(NC(=O)Cc2ccc(Cl)cc2)c1` it was 6.78% (inactive); in that of `COc1ccccc1CNS(=O)(=O)c1cc(C(=O)NCc2ccccn2)c(Cl)cc1Cl`, -2.79% (inactive); in that of `Cc1ccc(NC(=O)c2cccc(S(=O)(=O)N3CCCc4ccccc43)c2)nc1`, 21.4% (inactive).
Consider `CCCCn1nc(C(=O)Nc2cccc(C(=O)NC3CC3)c2)c2ccccc2c1=O`, for which the activation was 17.8% (inactive).
With `Cc1cc(C)c(CN2CCN(C(=O)Cn3ccc(NC(=O)OCc4ccccc4)nc3=O)CC2)c(C)c1` the figure was 1.97% (inactive); with `CCc1ccc(C(=O)N2CCN(S(=O)(=O)c3sc(C(=O)O)c(C)c3C(=O)O)CC2)cc1`, 0.16% (inactive); with `COc1cc(C(=O)NCC(c2ccco2)N2CCCC2)ccc1OCc1ccccc1` (centres undefined), 3.05% (inactive).
In the case of `O=C(C1CC(=O)N(C2CCCC2)C1)N1CCN(c2cccc(C(F)(F)F)c2)CC1` (centres undefined), the activation was 9.27% (inactive).
With `Cc1ccc2nc(-c3ccccn3)cc(C(=O)Nc3ccc4c(c3)OCO4)c2c1` the figure was 90.2% (active); with `CC1CCN(C2=NC(=O)/C(=C/c3ccc(O)cc3)S2)CC1`, 2.66% (inactive).
In the case of `Cc1cccc(N2C(=O)c3ccc(C(=O)Nc4cccc(C(=O)O)c4)cc3C2=O)c1` it was -0.654% (inactive).
With `O=C(NCCc1ccc(F)cc1)c1ccc(S(=O)(=O)N2CCCCC2)cc1` the figure was 28.8% (inactive); with `COc1cccc(C(=O)Nc2nc3ccc(S(C)(=O)=O)cc3s2)c1`, -1.41% (inactive).
`COc1ccccc1-c1sc2ccccc2c1-c1ccc(Br)nc1`: the activation was 1.98% (inactive).
With `O=C(NC1CC1)c1cccc(Br)c1` the figure was -0.868% (inactive).
With `CC(NC(=O)COC(=O)c1ccc(Cl)cc1O)c1ccc(F)cc1` (centres undefined) the figure was 96.5% (active); with `O=C(CSc1ccccc1)Nc1cccc(S(=O)(=O)N2CCCCC2)c1`, 21.4% (inactive).
In the case of `O=C(CSC(=S)N1CCOCC1)c1cc(Br)cc(Br)c1O` it was -0.207% (inactive).
Take `O=C(CCc1ccccc1Cl)Nc1ccc(S(=O)(=O)Nc2nccs2)cc1`: the activation is -1.57% (inactive).
With `CC(=O)c1ccc(-c2ccc(Cn3c(C)nc4cc(N)c(C)nc43)cc2)cc1` the figure was 4.86% (inactive).
In the case of `Cc1ccc(S(=O)(=O)NCCC(c2ccccc2)c2ccccc2)cc1C(=O)O` it was -2.84% (inactive); in that of `COc1ccccc1C(CNC(=O)c1cccc(S(=O)(=O)Nc2ccc(F)cc2)c1)N(C)C` (centres undefined), 1.81% (inactive).
On to `O=C(Nc1cccc2cccnc12)C(F)(F)F`, for which the activation is -6.93% (inactive).
In the case of `COC(=O)c1cc(Oc2ccc(S(=O)(=O)N3CCOCC3)cc2[N+](=O)[O-])cc(C(=O)OC)c1` it was -0.765% (inactive); in that of `Cc1c(/C=N\NC(=O)c2cc3ccccc3o2)c2ccccc2n1C`, -1.62% (inactive).
On to `CC(NC(=O)COC(=O)c1cc(=O)[nH]c2ccccc12)c1ccccc1` (centres undefined), for which the activation is 3.95% (inactive).
For the compound `O=C1NCC(=O)N(Cc2ccccc2)/C1=C/c1ccccc1`, the activation is 6.12% (inactive).
As to `O=C(NC1Cc2ccccc2C1)c1cc(COc2cccc(C(F)(F)F)c2)on1`, the activation was 3.63% (inactive).
On to `COc1ccc(S(=O)(=O)Nc2cccc3cccnc23)c(N)c1`, for which the activation is 7.86% (inactive).
In the case of `CO[C@H]1[C@@H]2C=CO[C@@H](O[C@H]3O[C@@H](CO)[C@H](O)[C@@H](O)[C@@H]3O)[C@@H]2[C@@]2(CO)O[C@@H]12`, the activation is -3.6% (inactive).
As for `COc1ccc(S(=O)(=O)N2CCOCC2)cc1NC(=O)c1ccc(OCC(C)C)c(OC)c1`, the activation was 3.95% (inactive).
As to `O=S(=O)(Nc1ccc2nc(N3CCOCC3)sc2c1)c1ccccc1`, the activation is -3.63% (inactive).
In the case of `COc1cccc2cc(C(C)N(CCCN3CCOCC3)C(=O)Nc3ccc(Cl)cc3)oc12` (centres undefined) it was 85.6% (active).
Regarding `CN(C)c1ccc(/C=C/C(=O)c2ccc(C(C)(C)C)cc2)cc1[N+](=O)[O-]`, the activation is -0.491% (inactive).
In the case of `O=C(NCc1ccccc1CN1CCCC1)c1cccc(S(=O)(=O)Nc2ccc(F)cc2)c1` it was 2.73% (inactive).
For `CCCC(NCC(=O)Nc1ccccc1C(=O)NC1CC1)c1ccccc1` (centres undefined), the activation was 21.8% (inactive).
With `COc1ccc([C@H]2CC(=O)C=C(/C=C/c3ccc(Cl)cc3)C2)cc1` the figure was 6.1% (inactive); with `COc1cc2ccccc2cc1C(=O)N1CCOCC1`, -0.849% (inactive).
In the case of `N#Cc1ccc(OCC(=O)NC(=O)NC2CCS(=O)(=O)C2)cc1` (centres undefined) it was -0.359% (inactive); in that of `COc1ccc(NC(=O)COC(=O)c2n[nH]c3ccccc23)c(OC)c1`, 2.58% (inactive).
